Only some compounds are listed: those with a hit (about 4.1% of all), similar ones and a draw of the others.
DAX1 inh-1: blocks DAX1 repression of SF-1 activated StAR promoter; HEK293T StAR-luciferase reporter, SF-1/DAX-1 repression relief; inhibition, % at 6.8 µM; actives 1.1% (n = 370,000); AID 652010;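 active means inhibition above the mean over all tested compounds plus 3 SD, cut at about 3.6% in these data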;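 further: 0% = DAX-1 cells with DMSO and 100% = cells lacking DAX-1 with DMSO; higher inhibition means more luminescence from relief of DAX-1 repression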
hcDAF12 agonist: activates DAF-12 receptor from parasite H. contortus. HEK293 hcDAF-12 lit1-tk-luc reporter, luminescence; 0% DMSO, 100% Δ7-dafachronic acid. activation, % at 6.8 µM. actives 1.4% (n = 370,000);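 active means activation above the mean of all tested compounds plus 3 SD, cut at about 5.5% in these data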;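 further: 100% = response to 3 µM Δ7-dafachronic acid high control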
DAX1 inh-2: NR0B1 (DAX1) inhibition; HEK293 Gal4-DAX1 luciferase reporter, luminescence; inhibition, % at 6.75 µM; actives 0.99% (n = 340,000);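 active means inhibition above the mean over all tested compounds plus 3 SD, cut at about 4.2% in these data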;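 further: 0% = DAX1-transfected cells with DMSO and 100% = empty-vector control cells with DMSO; inhibition shows as a rise in luminescence from relieved DAX1 repression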
Target sequence (P51843 207-470 limits assumed): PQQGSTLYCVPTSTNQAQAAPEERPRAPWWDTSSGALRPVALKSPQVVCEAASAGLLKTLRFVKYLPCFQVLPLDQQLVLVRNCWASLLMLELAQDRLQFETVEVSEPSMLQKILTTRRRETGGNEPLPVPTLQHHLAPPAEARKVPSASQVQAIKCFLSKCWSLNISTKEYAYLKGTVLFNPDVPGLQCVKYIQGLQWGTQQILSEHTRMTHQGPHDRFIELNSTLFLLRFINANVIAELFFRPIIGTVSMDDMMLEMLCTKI
ssDAF-12 act: S. stercoralis DAF-12 activation, primary screen; AID 652126; HEK293 ssDAF-12/GRIP1 lit1-tk-luc reporter, luminescence; % of 3 µM dafachronic acid response; actives 1% (n = 370,000); activation, % at 6.8 µM;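 active means activation above the mean over all tested compounds plus 3 SD, cut at about 0.9% in these data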;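 further: 0% = DMSO-only wells and 100% = 3 µM delta7-dafachronic acid wells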
hgDAF-12 ag: agonists of H. glycines DAF-12 nuclear receptor | actives 1.8% (n = 370,000) | HEK293 GAL4-hgDAF12 UAS-luciferase reporter, agonist luminescence; normalized to butyrate control | activation, % at 6.8 µM;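 active means activation above a cutoff set at the mean of all screened compounds plus 3 SD, cut at about 10% in these data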;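 further: 0% = DMSO wells and 100% = sodium butyrate wells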
* = called active by the depositor; nt = not tested or not shown.

SMILES	DAX1 inh-1	hcDAF12 agonist	DAX1 inh-2	ssDAF-12 act	hgDAF-12 ag
Cc1ccc2nc(-c3ccccc3)nn2c1	4	6.5*	-4	1	10
CCCCc1cc(=O)oc2cc(OCC(=O)Nc3ccccn3)ccc12	4.3*	5	2	0	8
CCCCNC(=O)NCCCN1CCN(c2ccc(F)cc2)CC1	0	-1	nt	-2	-3
O=C(CSc1nnc(-c2ccccc2)n1-c1ccccc1)NN=C/C=C\c1ccccc1[N+](=O)[O-]	-1	-2	nt	-2	-3
O=c1[nH]nc(Cc2ccc(-c3ccccc3Cl)o2)c2ccccc12	0	0	0	1.4*	2
O=[N+]([O-])c1cccc(/C=N/N2CCN(Cc3ccccc3)CC2)c1	0	-1	2	-1	5
Cc1ccc(C(=O)Nc2nccs2)s1	1	4	3	0	8
O=C(N[C@H]1CC[C@@H]2SC[C@@H](C(=O)O)N2C1=O)OCC1c2ccccc2-c2ccccc21	-1	-1	nt	-1	0
Cc1ccc(-c2cc(-c3ccccc3)nc(Cl)n2)cc1	1	6.0*	-1	0	3
Nc1[nH]c(C(=O)c2ccccc2)c(-c2ccc3ccccc3c2)c1C(=O)NCCc1ccc(Cl)cc1	nt	-2	nt	-2	6
N#Cc1ccc(Cn2ccc3ccc(-c4ccc5ccn(Cc6ccccc6)c5c4)cc32)cc1	-1	1	nt	-1	3
Cc1[nH]c2ccc(C(=O)NCCN3CCCCCC3)cc2c1C	-1	-2	-1	-1	1
CCn1c(SCC(=O)Nc2ccc(C(C)=O)cc2)nc2c([nH]c3ccccc32)c1=O	1	5.8*	0	0	4
CCCCCCOc1ccc(C(CC(N)=O)C(=O)O)cc1 (stereo unspecified)	0	-1	4.4*	0	-2
CCOC(=O)[C@@]12CCC3=C1N(CCC3)C(=O)[C@H](CC(=O)NCCC(C)C)C2	-2	-2	nt	-1	0
Cn1cccc1C(=O)C(=O)Nc1ccccc1	3.8*	5	1	1.0*	13*
C[C@H](O)[C@@H]1C(=O)N2CCc3c([nH]c4c(-c5ccccc5)cccc34)[C@@H]2C[C@@H]1N(C)C(=O)/C=C/c1ccccc1	-1	-1	nt	-1	0
C/C(=N\NC(=S)NC1CCCCC1)c1ccc(Cl)c(Cl)c1	0	-1	25*	-2	-2
CNc1nc(N)c([N+](=O)[O-])c(Nc2cccc(OC)c2)n1	nt	1	nt	-2	-1
COc1ccc(-c2coc3cc(OC(C)=O)ccc3c2=S)cc1	2	2	4.5*	1	11*
Cc1nc2cc(-c3cccc(F)c3)nn2c(N2CCN(C(=O)c3ccco3)CC2)c1C	0	5.8*	0	1	4
c1ccc(OCCOc2ncnc3ccccc23)cc1	1	0	0	-1	11*
C=CCCC(=O)N1CCC(C(=O)NCC2COc3ccccc3O2)CC1 (stereo unspecified)	1	-3	nt	0	6
CC[C@@H](CCC1CCCCC1)CN(c1ccccc1)S(C)(=O)=O	-1	-2	nt	-1	1
CC(C)c1ccc(-c2nnc(N)s2)cc1	2	6.0*	4	0	11*
SMILES	DAX1 inh-1	hcDAF12 agonist	DAX1 inh-2	ssDAF-12 act	hgDAF-12 ag
COc1ccc2nc(NC(=O)c3cc(C)oc3C)sc2c1	2	1	0	0	11*
CC(C)(C)C(=O)c1c(N)[nH]c(C(=O)c2ccccc2)c1-c1ccccc1	0	-1	nt	-1	0
c1ccc(N2CCN(c3ccccc3)C2c2cccs2)cc1	0	1	7.7*	-2	7
C[C@H](CO)N1C[C@H](C)[C@H](CN(C)C(=O)Cc2ccncc2)Oc2ncc(Br)cc2C1=O	3.8*	-2	1	-2	-4
Cc1c(N=C2C=CC(=O)c3ccccc32)c(=O)n(-c2ccccc2)n1C	0	5	2	1.4*	4
CCCCCCCCN1C(=O)[C@@H](CC(=O)NCCC(C)C)C[C@@]2(C(=O)OC)C1=C[C@H](C(C)C)O[C@@H]2C1CC1	-1	2	nt	-1	-2
CCOC(=O)c1sc(NC(=O)c2cncc(Br)c2)nc1C	0	-1	nt	-1	2

Compound activity deposited in PubChem BioAssay by The Scripps Research Institute Molecular Screening Center.
